Screening results (PubChem BioAssay)
Compounds with a hit are over-represented: about 21% of the library has one in this group of screens.
Pf growth 48h – inhibits P. falciparum growth in the first generation, 48 h | P. falciparum luciferase growth in erythrocytes, 48 h | Potency, µM (series often up to 28.7 µM), hits mostly inhibitors | 310,000 compounds, 5.9% hits
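Here the parasites carry a stable luciferase gene and grow inside erythrocytes in Albumax-based RPMI medium with compound for one erythrocytic cycle. Activity is scored as loss of luminescent signal.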
Pf growth 96h – P. falciparum growth inhibition at 96 hours. Potency, µM (titrated, usually from 28.7 µM), actives largely listed as inhibitors. P. falciparum luciferase reporter growth, 96 h. 320,000 compounds, 6.9% hits
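Readout is luminescence from an integrated firefly luciferase in P. falciparum. Red cells, 2% hematocrit and 0.05% parasitemia final, were cultured with compound through two parasite generations (96 hours) at 37 C, 5% CO2.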
NS1 function inh – inhibitors of influenza NS1 protein function; Potency, µM (series often up to 46.1 µM); 270,000 compounds, 0.4% hits; AID 2326; calls by dose curve; further: actives are rising curves; nearly all actives have a fitted effect of over 50% in size
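Compounds were scored for reversing the slow growth caused by influenza A NS1 in S. cerevisiae, measured by optical density at 600 nm. Assay medium contained 2% galactose at pH 6.0; NS1-free yeast of the same strain were the positive control.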
Sm TGR block – inhibitors of Schistosoma mansoni thioredoxin glutathione reductase; AID 485364; Potency, µM (doses to about 114 µM), usual class: inhibitors; 360,000 compounds, 3% hits; purified TGR, DTNB reduction, TNB absorbance 405 nm; Q962Y6; further: nearly all actives have a fitted effect of over 60% in size
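TGR 20 nM + NADPH 100 uM (dispensed conc.), cpd preinc 15 min RT; start with NADPH (500 uM addition) then DTNB (15 mM addition). Kinetic TNB absorbance, 405 nm filter. Four-parameter Hill fit across titration.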
Shiga toxin inh – inhibitors of Shiga toxin in Vero cells. 290,000 compounds, 9.2% hits. Vero cells, Shiga toxin protein synthesis inhibition reporter. inhibition, % at 38.7 µM. AID 2315; in the data active means inhibition mostly above about 28%, no sharp cut-off; inactive means mostly below about 43%
CHX counter – counter-screen hit for Shiga toxin inhibitors, cycloheximide; cell reporter, cycloheximide protein synthesis inhibition counterscreen; max response, %; 300,000 compounds, 12% hits; in the data active means max response mostly above about 13%, no sharp cut-off; inactive means mostly below about 14%; further: read at 38.3 µM for the half of the compounds with a filed dose
Hits are given with their value; – = inactive; ? = inconclusive; · = no result given; ! = not confirmed by another sample; [ ] = remark or other dose. Unless noted, the call rests on the fitted dose curve; in most records, active means well fitted curve in the direction sought with a large enough effect; inconclusive means small, poorly fitted or top-dose-only effect, or another doubt; inactive means no such curve, though single readings can be large; an effect the other way counts as inactive or inconclusive.

SMILES	Pf growth 48h	Pf growth 96h	NS1 function inh	Sm TGR block	Shiga toxin inh	CHX counter
C#CCOC(=O)[C@H](N)CC(N)=O	·	·	–	·	·	·
N#C/C(=N\Nc1ccccc1)C(=N)N1CCCCCC1	–	–	–	–	71	38
CC1CN(C(=O)CCC(=O)N2CCCCC2)c2ccccc2O1 (stereo unspecified)	–	–	–	–	–	–
Cc1cccc(C(=O)Nc2ccc3nc(SCC(=O)N4CCc5ccccc54)sc3c2)c1	·	·	·	–	·	·
COc1ccc(OCc2cc(C(=O)N3CCN(C4CCCC4)CC3)no2)c(Cl)c1	–	?	–	–	77	42
CCOC(=O)C1=C(CN2CCN(C(=O)c3ccco3)CC2)NC(=O)NC1c1ccc(OC(C)C)cc1 (stereo unspecified)	12µM	?	–	–	–	–
CCn1c(C)csc1=NC(=O)c1ccccc1O	–	1.7µM	–	–	107	56
COc1ccc2c(CC(=O)Nc3nccs3)coc2c1	–	–	–	–	77	31
CN1CCN(C2=CC(=O)OC23CCCCC3)CC1	–	–	–	–	–	–
CC1(C(=O)Nc2ccc3c(c2)OCCO3)CC1(Cl)Cl (stereo unspecified)	–	?	–	–	42.3	23.1
CCOC(=O)c1c(C)[nH]c(C)c1C(=O)CSc1nnnn1-c1ccccc1	·	12µM	–	?	–	–
COc1cc2c(cc1OC)CN(C(=O)c1ccc([N+](=O)[O-])o1)CC2	?	4.15µM	–	28.2µM	–	–
COc1ccc(S(=O)(=O)Cc2ccc(C(=O)NCCCN3CCc4ccccc4C3)o2)cc1	·	?	–	45µM	–	–
COc1ccc(NC(=O)n2ncc3c(C)cccc32)cc1OC	–	–	–	–	63	36
COc1ccc(Cl)cc1NC(=O)CN(C)C(=O)CCSc1ccc(C)cc1	11.7µM	11.7µM	·	–	·	·
Cc1nc(NC(=O)c2ccco2)sc1-c1csc(Nc2ccc(Cl)cc2Cl)n1	?	8.3µM	–	–	–	–
CCOc1ccc(NC(=O)Nc2cccc(C(=O)O)c2)cc1	–	–	·	–	–	–
O=C(OCCNC(=O)c1ccc2ccccc2n1)c1cccnc1	·	?	–	–	–	–
COc1ccc(NC(=O)c2c(NCc3cccc(F)c3)sc3c2CCCC3)c(OC)c1	·	·	·	–	·	·
O=c1c2ccccc2nnn1Cc1ccc2ccccc2c1	–	–	–	–	–	25
COc1cc(NS(=O)(=O)c2ccc(NC(=S)NC(=O)c3ccco3)cc2)nc(OC)n1	–	–	–	31.6µM	–	–
Cc1cccc(C(=O)O/N=C(\N)Cc2ccc([N+](=O)[O-])cc2)c1	?	?	–	–	–	–
CCCC(c1nnnn1CS(=O)(=O)c1ccc(C)cc1)N1CCN(c2ccccc2)CC1 (stereo unspecified)	12µM	–	–	–	–	–
COc1ccc(C2CC(c3ccc(C)o3)=NN2C(C)=O)cc1 (stereo unspecified)	–	?	–	–	96.6	20.8
CCOc1ccccc1N1CCN(c2nc3ccccc3nc2C(C#N)C(=O)OC(C)C)CC1 (stereo unspecified)	–	?	–	–	–	–
SMILES	Pf growth 48h	Pf growth 96h	NS1 function inh	Sm TGR block	Shiga toxin inh	CHX counter
C#CCSc1nnc(CNS(=O)(=O)c2ccc(Br)cc2)n1C	–	–	–	10µM	–	–
COCC(=O)Nc1ccc(C)c(Cl)c1	–	·	–	–	–	–
CCCCc1ccc(NC(=S)N2CCCC(C)C2)cc1 (stereo unspecified)	–	–	–	–	41.5	20.7
O=C(Nc1ccc2c(c1)OCO2)c1ccccn1	–	–	·	?	·	·
Cc1c(-c2ccc(F)cc2)nc(N)c(C#N)c1-c1cccs1	–	–	–	–	–	–
O=S(=O)(c1ccccc1)c1nc(-c2cccc(Cl)c2)oc1N1CCOCC1	–	?	–	32µM!	–	–
COc1ccc(-c2noc(-c3ccc(N4CCOCC4)c([N+](=O)[O-])c3)n2)cc1	·	·	·	–	·	·
COc1cccc(C(=O)Nc2ccc(NC(=O)c3cc4ccccc4o3)c(OC)c2)c1	–	–	–	–	–	–
Cc1ccc(NC(=O)NC(=O)N(C(C)C)S(=O)(=O)c2ccc(C)cc2)cc1	–	–	·	–	–	22.6
N#Cc1c(NC(=O)c2cc3nc(-c4ccc(Br)cc4)cc(C(F)(F)F)n3n2)sc2c1CCCC2	·	·	·	–	·	·
Cc1ccc(-c2nc3scc(CCNC(=O)Cc4ccc(Cl)cc4)n3n2)cc1	·	·	·	–	·	·
COc1ccc(CCNC(=O)c2oc(=O)c3ccccc3c2-c2ccccc2)cc1OC	·	·	·	–	·	·
COc1ccc(Nc2ccc(N3C(=O)CCCC3=O)cc2[N+](=O)[O-])c(OC)c1	–	–	–	–	–	–
